Assay outcomes from PubChem BioAssay.
Compounds with a hit are over-represented: about 1.2% of the library has one in this group of screens.
RAD54 branch: inhibitors of human RAD54 branch migration; 0.14% of 360,000 active; inhibition, % at 10.4 µM; Q92698; AID 602329; RAD54 Holliday junction branch migration, FAM/BHQ fluorescence;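 active means mean normalized replicate activity at least 40 and at least half of replicates scoring 40 or more; inconclusive means only one of the two criteria met; inactive means mean below 40 and under half of replicates reaching 40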;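 further: 0% = median of neutral control wells and 100% = median of positive control wells; inhibitors cause a drop in the FAM fluorescence signal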
Target sequence (Q92698 whole entry, looked up): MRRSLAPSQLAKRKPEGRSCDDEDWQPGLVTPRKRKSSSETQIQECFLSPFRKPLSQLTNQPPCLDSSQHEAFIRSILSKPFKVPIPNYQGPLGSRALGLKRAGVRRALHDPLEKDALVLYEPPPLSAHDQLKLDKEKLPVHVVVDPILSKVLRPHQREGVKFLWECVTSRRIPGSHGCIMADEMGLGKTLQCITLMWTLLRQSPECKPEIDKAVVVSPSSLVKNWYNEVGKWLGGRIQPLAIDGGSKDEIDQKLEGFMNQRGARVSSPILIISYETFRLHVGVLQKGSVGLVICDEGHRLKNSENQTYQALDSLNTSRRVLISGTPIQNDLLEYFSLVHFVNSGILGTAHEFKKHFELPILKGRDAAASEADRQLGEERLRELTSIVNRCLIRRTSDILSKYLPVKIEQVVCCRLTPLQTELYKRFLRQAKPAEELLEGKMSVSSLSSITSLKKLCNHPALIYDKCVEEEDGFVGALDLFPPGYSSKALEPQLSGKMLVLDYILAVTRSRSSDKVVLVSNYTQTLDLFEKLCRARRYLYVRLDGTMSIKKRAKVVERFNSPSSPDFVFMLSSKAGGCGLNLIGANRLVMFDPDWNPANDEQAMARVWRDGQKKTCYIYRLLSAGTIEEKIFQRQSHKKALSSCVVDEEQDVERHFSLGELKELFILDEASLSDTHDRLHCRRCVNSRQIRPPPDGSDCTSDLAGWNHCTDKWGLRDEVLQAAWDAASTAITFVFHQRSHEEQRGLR
RAD52 inh: RAD52 (human) annealing inhibition | 0.46% of 360,000 active | recombinant RAD52 DNA annealing, FRET fluorescence | inhibition, % at 18.7 µM | P43351;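 active means every replicate showing at least 50% inhibition; inconclusive means mean inhibition at least 50% but not in every replicate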
NSD2 inh: NSD2 (human) methyltransferase inhibition. O96028. NSD2 peptide methylation, AlphaScreen, 120 min. inhibition, % at 12.5 µM. 0.54% of 310,000 active. AID 743445; in the data active means inhibition above about 50%
N-glyco inh: N-linked glycosylation inhibition; 0.23% of 360,000 active; AID 588692; reporter increase, % at 12.5 µM; D54 ERlucT glycosylation luciferase reporter, 24 h; percent of 100 nM tunicamycin response;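 active means mean luciferase reporter signal, scaled so untreated is 0 and the glycosylation-blocking control 100, at or above a set limit in every replicate; inconclusive means mean reaches the limit but not every replicate does; inactive means mean below the limit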;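 further: luciferase carries N-glycosylation sites so blocking glycosylation raises the light; 0% = median of neutral control wells and 100% = median of 100 nM tunicamycin wells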
Casp6 inh: caspase-6 (human) enzyme inhibition. P55212. purified caspase-6, Z-VEID-R110 cleavage fluorescence. inhibition, % at 12.5 µM. 0.53% of 350,000 active;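 active means mean inhibition across replicates at least about 35%, with every replicate also reaching that limit, limit read from the data; inconclusive means only one of the two criteria met; inactive means neither criterion met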;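 further: 0% = median of neutral control wells and 100% = no fluorescence left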
Alpha artifact: AlphaScreen assay artifact in NSD2 counter-screen | shares compounds with NSD2 inh | AlphaScreen artifact counterscreen, preloaded methylated H4 peptide | AC35, µM (highest dose often 10 µM), for the others: top-dose activity change, negative = signal loss | 9.4% of 1,500 active; call rule not given here
Numbers without * were called inactive; ? = inconclusive; . = no result shown.

SMILES	RAD54 branch	RAD52 inh	NSD2 inh	N-glyco inh	Casp6 inh	Alpha artifact
CNC(=O)C[C@@H]1CC[C@@H]2[C@H](COc3ccc(NC(=O)c4cc(C)on4)cc3C(=O)N2C)O1	-8	.	.	.	.	.
CN1CC2(Cc3c1ccc1ccccc31)C(=O)OC(C)(C)OC2=O	14	.	87*	0	.	1%
Cc1cc(C)n(-c2nc(NCC(C)O)c3c4c(sc3n2)COC(C)(C)C4)n1 (stereo not given)	15	.	81*	0	.	-7%
CCOC(=O)c1c(C#N)c(SCC(=O)Nc2ccc(OC)cc2)nc2c1CN(CC)CC2	-7	.	70*	0	.	-3%
Cc1ccc(/C=C2/SC(=O)NC2=S)o1	-26	.	177*	1	.	-13%
CCOc1ccccc1NC(=O)CSc1nc2nc(-c3cccs3)cc(C(F)(F)F)c2c(=O)[nH]1	.	-14	84*	1	-2	-1%
COc1ccc(S(=O)(=O)N[C@H]2CC[C@H](CC(=O)N3CCC(Cc4ccccc4)CC3)O[C@@H]2CO)cc1	-4	-15	.	.	0	.
COc1cc(N/N=C/c2ccc(N(C)C)cc2)ncn1	12	-3	-4	-16	1	.
COc1ccc2nc3cc(Cl)ccc3c(C#N)c2c1	3	-14	.	0	7	.
O=c1[nH]c(=O)n(Cc2ccccc2)c2nc(-c3ccco3)cc(C(F)(F)F)c12	-3	.	.	3	.	.
CCc1ccc(N(CC(=O)NCc2ccc3c(c2)OCO3)C(=O)c2csnn2)cc1	-7	-5	60*	2	.	-2%
COc1ccc(NC(=O)N(C)C[C@@H]2Oc3ccc(NC(=O)NC4CCCCC4)cc3C(=O)N([C@@H](C)CO)C[C@H]2C)cc1	-7	-4	.	.	2	.
Cc1ccc(Sc2ncccc2C(N)=O)cc1	.	-1	106*	6	-1	-1%
O=C(CCN1CCCCC1)N[C@@H]1CC[C@@H](CCNS(=O)(=O)c2ccccc2)O[C@@H]1CO	4	-2	.	.	-2	.
CCN1C(=O)c2ccccc2S(=O)(=O)c2ccc(C(=O)NC(C)C)cc21	-7	-1	52*	-1	3	-5%
CCN1/C(=C/C(C)=C/c2sc3ccccc3[n+]2CC)Sc2ccccc21	72*	-295	112*	-17	15	5.5µM*
Cc1ccc(S(=O)(=O)N(C)C[C@@H]2Oc3ccc(NC(=O)C4CCCCC4)cc3C(=O)N([C@@H](C)CO)C[C@@H]2C)cc1	-7	-2	.	.	-1	.
O=C(NCC[C@@H]1CC[C@@H](NC(=O)C2CCC2)[C@H](CO)O1)c1cc(Cl)cc(Cl)c1	-7	-9	.	.	0	.
CCOC(=O)C1CCCN(C(=O)c2ccc(OC(C)=O)cc2)C1 (stereo not given)	-1	.	93*	0	.	-6%
COc1cccc(-c2ccc3c(c2)[C@H]2[C@H](CCN2C(=O)Nc2ccccc2OC)[C@@H](CO)N3C)c1	11	27	.	.	-1	.
O=[N+]([O-])c1ccccc1NC(=S)N/N=C/c1ccc(O)c(O)c1	.	-3	117*	-10	53*	1.8µM*
CCN(CC)CCCNc1cc(C)c(C#N)c2nc3ccccc3n12	19	-4	122*	43*	-1	-5%
CC1Cc2ccccc2N1C(=O)COc1cccc(-n2cnnn2)c1 (stereo not given)	-2	.	130*	1	.	-2%
CCN(CC)CCNS(=O)(=O)c1ccc2c3c(cccc13)C(=O)N2	13	-6	55*	4	-6	1%
COc1ccc(CCNC(=O)C2CCN(C(=O)c3ccccc3C)CC2)cc1	-24	-4	51*	-1	1	-2%
SMILES	RAD54 branch	RAD52 inh	NSD2 inh	N-glyco inh	Casp6 inh	Alpha artifact
C[C@@H]1CN([C@@H](C)CO)C(=O)c2cccc(NS(=O)(=O)c3ccc(Cl)cc3)c2O[C@H]1CN(C)Cc1ccncc1	-3	-6	.	.	2	.
C[C@H](CO)N1C[C@H](C)[C@@H](CN(C)Cc2ccccc2)Oc2ccc(NC(=O)Cc3cn(C)c4ccccc34)cc2C1=O	3	-10	.	.	5	.
CCOC(=O)C1CCCN(Cc2cc(Br)ccc2OC)C1 (stereo not given)	-4	.	.	1	.	.
COCCNC(=O)C[C@@H]1CC[C@H]2[C@@H](COC[C@H](O)CN2S(=O)(=O)c2ccccc2C)O1	-7	19	.	.	-50	.
C[C@@H](O)Cc1cn(CC(=O)NCCCCCCCCCCC(=O)N2CCNCC2)nn1	8	20	.	-1	-11	.
CNCc1ccccc1OCc1ccccc1F	-6	-12	53*	-4	0	0%
COc1cc(Cn2c3ccc(NC(=O)CCc4ccccc4)cc3c(=O)n2C)ccc1F	-5	-25	-3	21	2	.
